DT40 TDP1 no CPT: qHTS for Inhibitors of human tyrosyl-DNA phosphodiesterase 1 (TDP1): qHTS in cells in absence of CPT | DT40 Tdp1-/- hTDP1 cells, no CPT, ATP luminescence, 48 h | Potency, µM (highest dose often 46.2 µM), hits mostly inhibitors | actives 15% (n = 420,000) | AID 686978, 2013; also: nearly all actives have a fitted effect of over 55% in size
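Cells were dispensed at 400 per well, compounds added by pin tool, plates incubated ≥48 hr at 37 °C, then CellTiter-Glo added for 30 min at room temperature before luminescence reading. Line: DT40 Tdp1-/- complemented with hTDP1; camptothecin omitted.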
KB-V1 cytotox: KB-V1 MDR subline cytotoxicity; Potency, µM (doses to about 46.1 µM), actives largely listed as cytotoxic; KB-V1 MDR cells viability, CellTiter-Glo, 72 h; actives 3.4% (n = 400,000); AID 1347076; also: nearly all actives have a fitted effect of over 60% in size
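Cytotoxicity via CellTiter-Glo luminescence after 72 h compound exposure at 37 degrees C. Cells: drug-selected KB-V1 line, DMEM phenol-red free plus 10% FBS. Compounds tested at multiple concentrations; normalized data fitted to concentration-effect curves.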
HT1080 IDH1KD tx: kills HT-1080 cells with IDH1 knockdown. HT-1080 IDH1 knockdown viability, ATP luminescence, 48 h. Potency, µM (titrated, usually from 46.1 µM), hits mostly cytotoxic. actives 2% (n = 360,000)
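Using the IDH1-knockdown HT-1080 line run in the same batch and compound series as the NT line, viability after 48 h at 37 °C was determined by CellTiter-Glo luminescence and expressed as % activity.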
TDP1 cell CPT: DT40-hTDP1 cell growth loss with CPT; chicken DT40 Tdp1-/-;hTDP1 cells + 20 nM CPT, ATP luminescence, 48 h; Potency, µM (doses to about 46.2 µM), hits mostly inhibitors; actives 12% (n = 420,000); also: nearly all actives have a fitted effect of over 55% in size
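Chicken DT40 Tdp1-/- cells complemented with human TDP1, 400 cells/well, exposed to compounds plus 20 nM camptothecin for at least 48 h at 37 C; viability read as ATP content by CellTiter-Glo luminescence.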
HT1080-NT tox: kills 2HG-producing HT-1080-NT fibrosarcoma cells; Potency, µM (series often up to 46.1 µM), usual class: cytotoxic; actives 1.6% (n = 360,000); AID 686970; HT-1080-NT fibrosarcoma viability, CellTiter-Glo ATP luminescence, 48 h;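 also: NT is the 2HG producing partner of a matched IDH1 knockdown line; nearly all actives have a fitted effect of over 55% in size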
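Read-out is CellTiter-Glo luminescence after 10 minutes at room temperature, following 48 hours' compound treatment of HT-1080-NT cells (750 cells/well, RPMI, 5% FBS, 37 degrees C).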
KB-3-1 cytotox: kills parental KB-3-1 adenocarcinoma cells; KB-3-1 viability, CellTiter-Glo ATP luminescence, 72 h; Potency, µM (doses to about 46.1 µM), actives largely listed as cytotoxic; actives 1.4% (n = 400,000); AID 1347075; also: nearly all actives have a fitted effect of over 60% in size
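KB-3-1 parental drug-naive adenocarcinoma cells in DMEM/10% FBS, incubated 72 h at 37 C with pin-transferred compounds across a concentration series. Viability by CellTiter-Glo luminescence; concentration-response curves fitted after normalization.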
Numbers stand for hits; - = inactive; ? = inconclusive; . = not tested or not shown; ! = not active in a repeat. Rows were chosen to be rich in hits. Some 19% of all compounds tested hit in one or more screens of this group. Calls follow the shape of the dose curve; as a rule, active = well fitted curve in the direction sought with a large enough effect; inconclusive = small, poorly fitted or top-dose-only effect, or another doubt; inactive = no such curve, though single readings can be large; an effect the other way counts as inactive or inconclusive.

SMILES	DT40 TDP1 no CPT	KB-V1 cytotox	HT1080 IDH1KD tx	TDP1 cell CPT	HT1080-NT tox	KB-3-1 cytotox
C[C@@H]1CCC2[C@@H](C)C(=O)O[C@@H]3OC4(C)CCC1[C@@]23OO4 (stereo partly specified)	8.2µM	-	-	4.1µM	-	-
COC(=O)C1=C(c2cc3ccccc3s2)C[C@@H]2CC[C@H]1N2C(=O)NCc1ccco1	?	-	-	?	-	-
CCOP(=O)(OCC)C(Nc1cccc(C(F)(F)F)c1)c1ccc(C)cc1 (stereo unspecified)	18µM	?	?	?	?	?
CCc1ccc([C@H]2[C@@H]3C(=O)C[C@@H]4C(=O)N(C5CCCCC5)C(=O)[C@@H]4[C@@H]3CN2S(=O)(=O)c2ccc(C)cc2)cc1	?	-	-	?	-	-
CCOC(=O)[C@]12Cc3ccccc3[C@H]1N(Cc1ccccc1)C(=O)c1ccccc12	?	?	-	?	-	-
O[C@H]1C[C@H](c2ccccc2)N(CC2CCCCC2)C[C@@H]1n1cc(-c2ccc(F)cc2)nn1	15µM	?	-	23µM	-	?
COC(=O)C1=C(c2ccc(-c3ccccc3)c(F)c2)C[C@@H]2CC[C@H]1N2C(=O)NCCCOC(C)C	13µM	-	-	15µM	-	?
Cn1c(O)c(/C=C2\N=c3ccccc3=C2CCNC(=S)NC2CC2)c(=O)n(C)c1=O	23µM	-	-	15µM	-	-
CCOC(=O)[C@]12Cc3cc(OC)ccc3[C@H]1N(Cc1ccccc1)C(=O)c1cc(F)c(F)cc12	?	?	-	?	-	?
COc1cc(C(O)CNC(C)C)cc(F)c1OC (stereo unspecified)	.	-	.	.	.	-
CCOC(=O)CC1c2ccccc2-n2nncc2CN1CC1CCCCC1 (stereo unspecified)	?	?	-	?	-	-
Cc1cc(C)c2c(ccc3cccc[n+]32)c1	21µM	?	?	?	?	?
CCN(CC)C(=O)c1ccc(NC(=O)c2cn(-c3ccccc3)nc2-c2ccc(OC)cc2)cc1	?	-	-	?	-	-
O=c1c2cc(N3CCOCC3)ccc2[nH]c(=S)n1Cc1ccc(Cl)cc1	15µM	21µM	-	21µM	-	-
CNC(=O)Oc1ccc2c(c1)C1(C)CCN(C)C1N2C (stereo unspecified)	30µM	.	.	24µM	.	.
CC1CC[C@@]2(OC1)OC1C(O)C3C4CC[C@H]5CC(O[C@@H]6O[C@@H](CO)[C@H](OC7OC(CO)C(O)C(OC8OCC(O)C(O)[C@H]8O)[C@@H]7O[C@@H]7OC(CO)[C@H](O)[C@@H](O[C@@H]8OC(CO)C(O)C(O)C8O)C7O)C(O)C6O)C(O)C[C@]5(C)C4CC[C@]3(C)C1C2C (stereo partly specified)	1.3µM	.	.	2.3µM	.	.
CCCCCCC(=O)N/N=C/c1c(O)n(C(C)CC)c(=S)[nH]c1=O (stereo unspecified)	9.2µM	-	15µM	13µM	?	?
COc1ccc(CCNCc2ccsc2)cc1OC	-	-	-	-	-	-
CS(=O)c1ccc(-c2nc(-c3ccc(F)cc3)c(-c3ccncc3)[nH]2)cc1 (stereo unspecified)	15µM	.	.	30µM!	.	.
CCOC(=O)[C@]12Cc3c(cc(OC)c(OC)c3OC)[C@H]1N(C(C)C)C(=O)c1ccccc12	15µM	8.2µM	6.5µM	23µM	?	13µM
CC(=O)c1cn(Cc2ccccc2F)c2ccccc12	4.6µM	-	-	8.2µM	-	?
